# Screens deposited in PubChem by National Center for Advancing Translational Sciences (NCATS).
# Only a selection was taken, and hits are over-represented in it overall.
# KDM5B inh: inhibitors of human KDM5B histone demethylase; Q9UGL1; KDM5B demethylase, FDH-coupled NADH fluorescence (FDH is formaldehyde dehydrogenase); AID 1347165; 2.6% of 220,000 active; Potency, µM (doses to about 57.7 µM), usual class: inhibitors; active = well fitted inhibition curve with a large enough effect; also: 0% is about no effect; nearly all actives have a fitted effect of over 70% in size
#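 qHTS format, multiple compound concentrations. Buffer 50 mM HEPES pH 7.5/0.01% Tween-20; 200 nM KDM5BΔAP final; 10 min compound preincubation; substrate-mix levels 12.5 µM peptide, 25 µM α-KG, 0.25 mM NAD⁺; 30 min RT; ΔRFU.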
# * marks the source's active call; other numbers are inactive results; i = inactive. Potency is read from the fitted curve at half-maximal effect.
SMILES,KDM5B inh
COc1ccccc1CN(Cc1c(Cl)cccc1Cl)S(=O)(=O)c1ccc(Br)cc1,i
Cc1ccc(NC(=O)c2cccc(N(C)C)c2)c(C)c1,i
CC1(C)CC1(CNC1CCN(c2ccc(C(=O)NCCN3CCOCC3)cc2)CC1)c1ccccc1 (centres undefined),i
CC(C)(C)C(=O)NC[C@H]1O[C@H](Cc2cc(COc3ccccc3)on2)CC[C@@H]1O,i
Cc1ccccc1-n1nc(C)c(CCC(=O)NCC2CC2)c1Oc1cccc(F)c1,i
CC(=O)N1CCc2c(c3ccccc3n2C)C1,25.1µM*
O=C(Cc1cn2ccsc2n1)N1CCCn2nc(C(O)C3CC3)cc2C1 (centres undefined),i
CCOC(=O)CCNC(=O)N1CCc2c(nc3cc(-c4ccccc4)[nH]n3c2=O)C1,28.2µM*
COc1ccc(N2CCN(C(C)C(=O)N(C)Cc3ccccc3)CC2)cc1 (centres undefined),i
COc1ccc(C(=O)NCCn2ccn3nc(-c4ccc(F)cc4)cc3c2=O)cc1OC,i
Nc1ccccc1N1C(=O)c2cccc3cccc(c23)C1=O,i
CNC(=O)c1ccc(N2CC3CC(C2)[C@H]2CCCC(=O)N2C3)nc1 (some centres undefined),i
COc1ccc(CCNC(=O)c2cc3c(N4CCCC4)nc(C)cn3n2)cc1OC,i
CCOc1ccc2c(n1)CCN(C(=O)Cc1ccc(OC)cc1)C2,i
COc1cccc(CC(=O)N[C@@H]2CN(c3ncccn3)C[C@H]2CO)c1,25.1µM*
O=C(c1cc2c(s1)CCCC2)N1CCc2c(nc3cc(-c4ccccc4)[nH]n3c2=O)C1,i
CCCCNC(=O)c1ccc2c(c1)n(Cc1ccc(F)cc1)c(=O)c1ccnn12,22.4µM*
COc1ccc(C(=O)N2CCc3ccc(C(=O)NCC(C)C)cc32)cc1,i
COc1ccccc1NC(=O)Nc1ccc(CC#N)cc1,i
O=C(N[C@H]1[C@H](O)[C@H](O)C[C@@H]1c1ccc(N2CCOCC2)nc1)c1nc2ccccc2s1,i
Cc1ccc(NC(=O)c2cc3n(n2)CC(c2ccc(Cl)cc2)OC3)cc1 (centres undefined),20µM*
CCN1C(=O)CCN(CC2CCCCC2)CC12CCOCC2,i
CCOc1ccc2c(n1)CCN(C(=O)c1ccc(OC)nc1)C2,i
CC(=O)Nc1ccc(Cl)c(C(=O)N2CCC3(CCCN(C)C3=O)C2)c1 (centres undefined),i
Cc1ccc2c(C(=O)NCCN3CCCCC3)cc(NC(=O)C(C)C)cc2n1,22.4µM*
SMILES,KDM5B inh
COc1ccc(-c2cn(C)c(=O)n3cc(CN4CCN(C)CC4)nc23)cn1,i
CCc1ccc(NC(=O)CCCc2ccc(OC)cc2C)cc1,i
Clc1cc(N2CCCCC2)n2nccc2n1,i
O=C(c1cccc(F)c1)N1CCN(c2nnc3ccc(Cl)cn23)CC1,14.1µM*
COc1cccc(-c2ncc3c(n2)OCCN(c2ccccc2)C3=O)c1OC,i
CN(C(=O)c1cc2c(Cl)nc3ccccc3c2s1)c1cccc(C(F)(F)F)c1,i
Cc1ccccc1N1Cc2c(ncnc2N2CCOCC2)N(C)CC1=O,i
COc1cccc(-c2ccc(COc3ccc4c(cnn4CCC(=O)O)c3)cc2)c1F,i
CCC(=O)N(C1CCOCC1)C1CCN(Cc2cc(F)c(F)cc2F)CC1,i
Cc1noc(C)c1-c1cc2cc(C(C)C)oc2c(NCCc2ccccn2)n1,i
CCN1CCN(CCCN2CC3(CCN(c4ncccc4F)CC3)OC2=O)CC1,17.8µM*
O=C(NC1CCS(=O)(=O)C1)c1cc2cc(F)ccc2[nH]1 (centres undefined),i
O=C1CC(c2ccccc2)N(C(=O)Nc2ccccc2)CCCCCCN1 (centres undefined),i
CN(C)S(=O)(=O)c1ccc2oc(SCCOc3ccc(Br)cc3)nc2c1,i
COc1cccc(NC(=O)CSc2nc3ccccc3n2C)c1,i
N#Cc1ccc(NC(=O)N2CCN(Cc3nc(-c4cccc(C(F)(F)F)c4)no3)CC2)cc1,i
COc1ccccc1N1CCN(C(=O)CN2C(=O)NC(c3ccc(C)cc3)C3=C2COC3=O)CC1 (centres undefined),i
COc1ccc(N2CCN(C(=O)CCC[C@@H]3[C@H]4CCCN5CCC[C@@H](CN3C(C)=O)[C@@H]45)CC2)cc1,i
COc1ccccc1CNC(=O)c1cc2c(N3CCSCC3)nc(C)cn2n1,7.08µM*
COc1ccc(CCN2Cc3cc(NC(=O)c4ccc(F)cc4F)ccc3OC(C)C2=O)cc1 (centres undefined),i
Cc1cc(C(=O)N2CCN(C(=O)C(C)C)CC2)c2ccccc2n1,i
O=C1NC2(CCN(S(=O)(=O)c3ccc(F)c(F)c3)CC2)N=C1c1cccs1,i
